In PubChem BioAssay (NCATS) one finds Potency, outcome and activity change, negative = inhibition data, which are given here for five molecules.

Each structure is given as a SMILES string. Unmarked numbers belong to inactive results. Results filed as inconclusive are left out. Active and inactive are the calls of the source. Unless noted, calls come from the whole dose curve; as a rule, active = well fitted curve in the direction sought with a large enough effect; inconclusive = small, poorly fitted or top-dose-only effect, or another doubt; inactive = no such curve, though single readings can be large; an effect the other way counts as inactive or inconclusive.

Test [1] deals with Zika virus NS2B-NS3 protease. In words: Primary screen GU AMC qHTS for Zika virus inhibitors (AID 1347154).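 Note: 0% = no-inhibitor control and -100% = no-enzyme control; nearly all actives have a fitted effect of over 70% in size.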 In outline:
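Unlinked Zika NS2B hydrophilic domain/NS3 protease domain noncovalent complex (25 nM final) in 10 mM Tris-HCl pH 8.0, 0.01% Tween 20, with AMC peptide substrate. Fluorescence (ex 340, em 450 nm) change over 15 min, room temperature; percent inhibition fitted to 4-parameter Hill equation.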

In test [2] the target is Cytochrome P450 1A2 (Homo sapiens) (UniProt P05177). Kind of test: p450-cyp1a2 (AID 410; calls by dose curve; note: potency is the fitted concentration of half-maximal effect). In outline: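 Luminescent demethylation readout: Luciferin-ME (100uM, equal to Km) turned over by 20nM CYP1A2 for 60 min at room temperature after NADPH regeneration addition, following 10 min compound preincubation. Normalization used 57 uM furafylline as full inhibition.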
Cytochrome P450 1A2 (Homo sapiens), sequence (P05177 whole entry, looked up): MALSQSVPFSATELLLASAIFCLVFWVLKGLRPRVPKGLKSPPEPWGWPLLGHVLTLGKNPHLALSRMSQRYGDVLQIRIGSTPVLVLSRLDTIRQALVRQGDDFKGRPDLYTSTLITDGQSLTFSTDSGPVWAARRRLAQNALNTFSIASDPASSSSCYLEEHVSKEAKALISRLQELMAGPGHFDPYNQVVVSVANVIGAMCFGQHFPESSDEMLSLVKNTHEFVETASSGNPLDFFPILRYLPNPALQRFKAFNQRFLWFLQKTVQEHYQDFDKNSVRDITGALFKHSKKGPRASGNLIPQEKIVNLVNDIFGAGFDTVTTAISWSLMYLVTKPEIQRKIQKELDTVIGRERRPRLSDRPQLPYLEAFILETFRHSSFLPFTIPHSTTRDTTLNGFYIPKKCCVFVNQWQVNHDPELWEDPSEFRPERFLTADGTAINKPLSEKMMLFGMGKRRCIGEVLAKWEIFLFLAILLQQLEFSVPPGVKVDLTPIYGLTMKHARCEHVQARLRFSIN
Test [3] deals with Glucocorticoid receptor (Homo sapiens) (UniProt P04150). Kind of test: GR-GFP Redistribution (AID 450;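 active = compounds whose dose series gives a full or clear partial fitted curve of increased nuclear translocation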; note: potency is the fitted concentration of half-maximal effect). The following applies: U2OS GR-GFP nuclear translocation, laser cytometry, 2 h.
Glucocorticoid receptor (Homo sapiens), sequence (P04150 whole entry, looked up): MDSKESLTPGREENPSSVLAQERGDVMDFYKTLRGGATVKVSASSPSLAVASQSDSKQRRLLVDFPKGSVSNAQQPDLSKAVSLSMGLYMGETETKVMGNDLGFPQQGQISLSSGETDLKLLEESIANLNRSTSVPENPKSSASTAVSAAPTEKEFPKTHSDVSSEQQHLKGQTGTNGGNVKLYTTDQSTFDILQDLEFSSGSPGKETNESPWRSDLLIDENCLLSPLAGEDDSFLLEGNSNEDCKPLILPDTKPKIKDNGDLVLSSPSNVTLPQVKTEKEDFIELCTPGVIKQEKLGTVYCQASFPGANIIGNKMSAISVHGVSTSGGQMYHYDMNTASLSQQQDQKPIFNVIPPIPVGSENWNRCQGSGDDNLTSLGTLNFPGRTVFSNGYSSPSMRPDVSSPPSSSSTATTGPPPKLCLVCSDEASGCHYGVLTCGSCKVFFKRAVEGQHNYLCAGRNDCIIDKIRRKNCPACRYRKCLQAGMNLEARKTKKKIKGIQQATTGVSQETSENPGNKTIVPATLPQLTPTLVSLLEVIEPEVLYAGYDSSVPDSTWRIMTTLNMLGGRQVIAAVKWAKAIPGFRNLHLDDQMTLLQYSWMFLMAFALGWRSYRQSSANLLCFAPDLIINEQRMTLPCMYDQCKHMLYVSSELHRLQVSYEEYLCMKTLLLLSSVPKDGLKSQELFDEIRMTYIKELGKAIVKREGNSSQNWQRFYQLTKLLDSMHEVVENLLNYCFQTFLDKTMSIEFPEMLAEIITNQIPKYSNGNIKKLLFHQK
Test [4] has the same target. Kind of test: GR-EFC Redistribution (AID 451; calls by dose curve; note: potency is the fitted concentration of half-maximal effect). The following applies: CHO-K1 GR-EFC translocation, beta-gal luminescence, 2 h. In outline:
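CHO-K1 cells stably expressing nuclear-localized β-gal enzyme acceptor and GR fused C-terminally to the enzyme donor fragment; ligand-driven nuclear translocation restores β-gal by complementation. Compounds titrated up to 46 uM final, 2 h at 37 °C; luminescence read.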

Test [5] deals with Cytochrome P450 3A4 (Homo sapiens) (UniProt P08684). Kind of test: qHTS Assay for Inhibitors and Substrates of Cytochrome P450 3A4 (AID 884). Note: potency is the fitted concentration of half-maximal effect; nearly all actives have a fitted effect of over 50% in size. A digest of the protocol:
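Luminescent readout of luciferin produced by CYP3A4 (20 nM) dealkylation of Luciferin-PPXE, 25 uM (its KM). NADPH-driven reaction ran 60 min at RT after 10 min compound preincubation; data scaled to 57 uM ketoconazole as 100% inhibition.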

Test [6] shares this target. Kind of test: qHTS Assay for Activators of Cytochrome P450 3A4 (AID 885). Note: nearly all actives have a fitted effect of over 65% in size. In outline:
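CYP3A4 activity: Luciferin-PPXE O-dealkylation, 25uM substrate, 200mM KPO4, RT throughout. Read-out is luciferase luminescence; higher values reflect activation.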
On the technique in general: qHTS replaces the single test concentration by a dilution series.

Test [7] concerns the target Cytochrome P450 2C19 (Homo sapiens) (UniProt P33261). Kind of test: qHTS Assay for Inhibitors and Substrates of Cytochrome P450 2C19 (AID 899). Note: potency is the fitted concentration of half-maximal effect; nearly all actives have a fitted effect of over 60% in size. In outline: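 Human CYP2C19 (5nM) with Luciferin-H EGE at 10uM (its KM) in 50mM KPO4 was preincubated with compound for 10 min at 37C. NADPH regeneration started a 60 min 37C reaction. Luciferin was read by luminescence, normalized to 57uM ketoconazole.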

For test [8], the target named is DNA dC->dU-editing enzyme APOBEC-3G (Homo sapiens) (UniProt Q9HC16). In words: qHTS for inhibitors of Vif-A3G interactions: Validation (AID 588379). Note: 0% is about no effect. In outline:
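Yellow fluorescence (Ex 488, Em 500-530) of Vif-coexpressing HeLa A3G-eYFP cells, scanned by Acumen cytometer, reports blocked A3G degradation. Cells plated at 700/well overnight at 37 deg C before compound addition, then a further overnight compound incubation at 37 deg C.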

Test [9] can be described thus: Confirmatory qHTS for small molecule stabilizers of the endoplasmic reticulum resident proteome: Secreted ER Calcium Modulated Protein (SERCaMP) assay (AID 1508628). Note: series mostly up to about 76 µM; % is set by controls: 0 for no effect and ±100 for the full control effect; nearly all actives have a fitted effect of over 40% in size. A digest of the protocol:
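Reporter secretion upon ER calcium depletion (100 nM thapsigargin, 4 h, 37C) is measured as medium luminescence with coelenterazine, after 16 h compound pretreatment of SH-SY5Y-GLuc-SERCaMP cells; primary at three concentrations up to 38.3 uM, follow-up at 11 (up to 76.6 uM).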

Test [10] in a line: Primary qHTS for small molecule stabilizers of the endoplasmic reticulum resident proteome: Secreted ER Calcium Modulated Protein (SERCaMP) assay (AID 1508630). Note: % is set by controls: 0 for no effect and ±100 for the full control effect. In outline:
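The SH-SY5Y reporter protocol was run at 3 concentrations up to 38.3 uM (primary) or 11 concentrations (follow-up): 16 h compound, 100 nM thapsigargin for 4 h, then extracellular luciferase luminescence.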

The target in test [11] is Mitogen-activated protein kinase 10 (Mus musculus) (UniProt Q61831). Kind of test: JNK3 AlphaScreen Assay (AID 530; active = well fitted curve in either direction with a large enough effect, not every such curve was filed as active;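 note: kinase came from lysate of stimulated human HepG2 cells; signal reports phosphorylation of biotinylated GST-cJun 1-79 at Ser73 with 10 µM ATP; series mostly up to about 57 µM; % is set by controls: 0 for no effect and ±100 for the full control effect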). A digest of the protocol: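 Phosphorylation of biotinylated GST-cJun(1-79) at Ser73 is measured by AlphaScreen proximity luminescence. Enzyme is JNK3 in HepG2 lysates activated with interleukin-1beta and tumor necrosis factor alpha; ATP is 10 uM final.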
For orientation: Bead proximity is the source of the signal in Alpha formats.

In test [12] the target is Ubiquitin carboxyl-terminal hydrolase 1 (Homo sapiens) (UniProt O94782). Kind of test: Inhibitors of USP1/UAF1: Pilot qHTS (AID 504865).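 Note: rhodamine fluorescence freed from ubiquitin-rhodamine substrate followed over time; top concentration of the series differs between compounds; % is set by controls: 0 for no effect and ±100 for the full control effect; nearly all actives have a fitted effect of over 35% in size.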 In outline:
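In 50mM HEPES pH 7.8 containing 0.5mM EDTA, 1mM TCEP, 0.1 mg/ml BSA and 0.01% Tween-20, 1nM USP1/UAF1 is exposed to compound for 15 min, then Ub-Rho (150nM final) is added and fluorescence is read over time.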

Cytochrome P450 3A4 (Homo sapiens), sequence (P08684 whole entry, looked up): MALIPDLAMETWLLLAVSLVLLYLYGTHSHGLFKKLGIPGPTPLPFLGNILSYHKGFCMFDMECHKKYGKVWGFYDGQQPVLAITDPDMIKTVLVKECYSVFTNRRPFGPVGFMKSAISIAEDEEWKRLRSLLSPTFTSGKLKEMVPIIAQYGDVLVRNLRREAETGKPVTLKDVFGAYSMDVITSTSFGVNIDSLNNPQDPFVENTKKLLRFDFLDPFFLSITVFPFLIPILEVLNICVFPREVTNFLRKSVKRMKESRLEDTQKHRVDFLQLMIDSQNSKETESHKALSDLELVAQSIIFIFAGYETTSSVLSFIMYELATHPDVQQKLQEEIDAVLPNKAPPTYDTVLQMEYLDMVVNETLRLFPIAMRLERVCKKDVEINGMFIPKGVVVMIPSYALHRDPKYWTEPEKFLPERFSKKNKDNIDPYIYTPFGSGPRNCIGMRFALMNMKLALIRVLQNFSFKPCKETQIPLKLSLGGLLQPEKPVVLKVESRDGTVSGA
DNA dC->dU-editing enzyme APOBEC-3G (Homo sapiens), sequence (Q9HC16 whole entry, looked up): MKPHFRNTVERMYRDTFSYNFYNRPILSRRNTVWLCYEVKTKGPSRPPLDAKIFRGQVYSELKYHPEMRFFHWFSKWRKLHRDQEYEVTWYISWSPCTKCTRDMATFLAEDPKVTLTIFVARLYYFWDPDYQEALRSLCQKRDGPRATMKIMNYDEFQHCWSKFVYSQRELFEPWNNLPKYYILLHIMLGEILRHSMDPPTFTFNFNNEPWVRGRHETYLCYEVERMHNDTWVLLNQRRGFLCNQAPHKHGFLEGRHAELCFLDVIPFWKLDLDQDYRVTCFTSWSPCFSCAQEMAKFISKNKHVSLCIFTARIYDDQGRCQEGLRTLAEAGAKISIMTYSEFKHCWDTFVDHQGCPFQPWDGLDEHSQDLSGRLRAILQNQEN
Ubiquitin carboxyl-terminal hydrolase 1 (Homo sapiens), sequence (O94782 whole entry, looked up): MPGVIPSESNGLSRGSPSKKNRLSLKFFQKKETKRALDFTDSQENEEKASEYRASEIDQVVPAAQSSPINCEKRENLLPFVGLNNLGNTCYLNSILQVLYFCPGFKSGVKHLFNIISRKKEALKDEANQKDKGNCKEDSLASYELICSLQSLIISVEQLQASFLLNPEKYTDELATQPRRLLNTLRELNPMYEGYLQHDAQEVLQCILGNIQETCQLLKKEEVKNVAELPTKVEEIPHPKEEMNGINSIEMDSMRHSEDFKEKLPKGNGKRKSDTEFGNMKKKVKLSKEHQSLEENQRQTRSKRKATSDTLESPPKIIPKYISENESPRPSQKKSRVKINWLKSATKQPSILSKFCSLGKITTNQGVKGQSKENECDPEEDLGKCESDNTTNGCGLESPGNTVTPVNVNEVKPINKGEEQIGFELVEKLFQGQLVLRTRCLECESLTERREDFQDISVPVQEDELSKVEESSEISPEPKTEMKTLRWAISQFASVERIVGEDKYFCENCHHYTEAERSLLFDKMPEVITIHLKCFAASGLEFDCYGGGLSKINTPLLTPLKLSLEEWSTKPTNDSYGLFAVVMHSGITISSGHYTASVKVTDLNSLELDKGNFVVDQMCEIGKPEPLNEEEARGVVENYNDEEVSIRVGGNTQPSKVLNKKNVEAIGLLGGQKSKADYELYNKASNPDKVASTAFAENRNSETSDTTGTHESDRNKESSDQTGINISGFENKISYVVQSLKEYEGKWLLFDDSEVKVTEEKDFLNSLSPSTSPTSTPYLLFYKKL
Cytochrome P450 2C19 (Homo sapiens), sequence (P33261 whole entry, looked up): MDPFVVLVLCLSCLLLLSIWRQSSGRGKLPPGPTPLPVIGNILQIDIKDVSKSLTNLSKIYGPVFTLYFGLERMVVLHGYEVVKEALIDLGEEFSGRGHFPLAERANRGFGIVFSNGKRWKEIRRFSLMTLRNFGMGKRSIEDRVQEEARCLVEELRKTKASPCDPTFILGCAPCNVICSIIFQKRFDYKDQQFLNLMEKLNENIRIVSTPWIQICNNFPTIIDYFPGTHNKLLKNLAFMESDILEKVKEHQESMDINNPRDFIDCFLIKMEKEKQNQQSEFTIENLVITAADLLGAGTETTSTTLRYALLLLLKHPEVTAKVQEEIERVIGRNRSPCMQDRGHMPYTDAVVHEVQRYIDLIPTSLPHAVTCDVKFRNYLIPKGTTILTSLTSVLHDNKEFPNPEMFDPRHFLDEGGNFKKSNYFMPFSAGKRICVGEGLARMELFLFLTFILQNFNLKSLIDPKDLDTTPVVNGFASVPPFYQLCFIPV

`NCCc1ccccn1`: in test [1], the Potency entry is “inactive”.
Regarding `CN(C(=O)Cc1ccc(Cl)c(Cl)c1)[C@H](CN1CCCC1)c1ccccc1`, the Potency is 31.6 µM (active) in test [2]; over 46 µM in test [3]; over 46 µM in test [4]; 6.31 µM (active) in test [5]; 0.316 µM (active) in test [7]. Also, the Potency entry in test [6], in test [8], in test [1], in test [9] and in [10] was “inactive” each time.
For `O[C@@H]1[C@H](O)[C@H]2[C@@H](O)CCN2C[C@@H]1O`, the Potency in [3] and in [4] was over 46 µM throughout. For the same molecule, in test [11], the molecule was classed as inactive. For the same molecule, the Potency result in test [12], in test [8], in [1], in [9] and in [10] was “inactive” in each case.
Take `CCCCC/C=C\C/C=C\C/C=C\C/C=C\CCCCCC(=O)NCCO`: in [1], the activity change, negative = inhibition was 3.5% [at 6.83 µM].
As to `OC[C@H]1O[C@@H](n2cnc3cc(Cl)c(Cl)cc32)[C@H](O)[C@H]1O`, the Potency entry in [1] is “inactive”.
